# Laboratory results reported in the supplement of paper PMC11732987, “Enantioselective OTUD7B fragment discovery through chemoproteomics screening and high-throughput optimisation” (Communications Chemistry, 2025).
# Unmarked numbers belong to inactive results.
# Columns and labels:
# Test in all cases: log2 ratio of Biotin-Ahx-Ub-VS probe labelling (fragment/DMSO); higher = less target engagement (more negative = stronger competition), active = hit call of the paper (q ≤ 0.05, log2 ratio ≤ -1)
# Conditions in all cases: compound concentration: 200 uM; treatment time: 3 h
# USP19 = biological target: T1, USP19 (UniProt O94966)
# T1 sequence (whole entry): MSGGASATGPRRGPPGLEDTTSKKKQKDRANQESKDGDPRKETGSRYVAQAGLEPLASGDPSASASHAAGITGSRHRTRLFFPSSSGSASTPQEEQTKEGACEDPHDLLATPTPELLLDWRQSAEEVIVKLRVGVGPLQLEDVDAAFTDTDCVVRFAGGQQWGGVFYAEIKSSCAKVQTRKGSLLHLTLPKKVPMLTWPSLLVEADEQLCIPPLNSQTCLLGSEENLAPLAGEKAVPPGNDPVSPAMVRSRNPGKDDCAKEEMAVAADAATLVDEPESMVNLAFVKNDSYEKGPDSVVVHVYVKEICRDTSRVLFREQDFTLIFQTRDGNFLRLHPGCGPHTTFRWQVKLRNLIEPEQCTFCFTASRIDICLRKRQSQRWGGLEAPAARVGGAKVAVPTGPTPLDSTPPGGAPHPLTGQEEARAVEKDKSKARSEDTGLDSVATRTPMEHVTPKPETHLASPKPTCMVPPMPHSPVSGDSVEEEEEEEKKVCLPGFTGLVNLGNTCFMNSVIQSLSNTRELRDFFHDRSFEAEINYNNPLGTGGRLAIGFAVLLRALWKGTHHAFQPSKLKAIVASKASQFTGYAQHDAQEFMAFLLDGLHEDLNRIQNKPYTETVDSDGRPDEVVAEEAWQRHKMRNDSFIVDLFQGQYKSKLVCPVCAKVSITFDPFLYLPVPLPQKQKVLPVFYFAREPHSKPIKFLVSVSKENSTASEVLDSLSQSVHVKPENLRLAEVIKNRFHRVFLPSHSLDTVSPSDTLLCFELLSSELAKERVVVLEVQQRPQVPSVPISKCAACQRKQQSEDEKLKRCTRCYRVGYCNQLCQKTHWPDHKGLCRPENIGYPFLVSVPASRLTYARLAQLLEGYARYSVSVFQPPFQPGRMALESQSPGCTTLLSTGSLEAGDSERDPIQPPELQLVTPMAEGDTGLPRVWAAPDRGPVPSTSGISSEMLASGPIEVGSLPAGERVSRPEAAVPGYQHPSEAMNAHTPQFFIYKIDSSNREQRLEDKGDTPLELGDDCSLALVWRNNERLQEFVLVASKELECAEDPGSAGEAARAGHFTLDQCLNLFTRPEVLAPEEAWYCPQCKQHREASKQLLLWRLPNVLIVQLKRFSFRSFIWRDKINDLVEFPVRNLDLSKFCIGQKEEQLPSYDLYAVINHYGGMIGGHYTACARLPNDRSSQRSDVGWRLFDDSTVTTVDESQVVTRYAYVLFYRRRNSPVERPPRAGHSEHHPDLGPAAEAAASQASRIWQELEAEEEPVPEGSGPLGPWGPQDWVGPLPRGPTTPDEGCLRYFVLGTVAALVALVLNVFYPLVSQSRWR
# Procedure, shortened: (§1)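 HEK293T lysate in Tris/CHAPS/IGEPAL buffer with protease inhibitors (495 µg per sample) was given fragment at 200 µM or vehicle for 3 h, in triplicate. It then received Biotin-Ahx-Ub-VS at 0.5 µM final for 1 h. Labelled DUBs were NeutrAvidin-enriched, digested with LysC and trypsin, and run by diaPASEF LC-MS/MS. Values are average log2 fragment/vehicle ratios by unpaired t-test on global-median-normalised Spectronaut quantities of proteins with ≥2 unique peptides.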
# USP24 = USP24 (UniProt Q9UPU5)
# Procedure, shortened: as §1
# USP25 = biological target: T2, USP25 (UniProt Q9UHP3)
# T2 sequence (whole entry): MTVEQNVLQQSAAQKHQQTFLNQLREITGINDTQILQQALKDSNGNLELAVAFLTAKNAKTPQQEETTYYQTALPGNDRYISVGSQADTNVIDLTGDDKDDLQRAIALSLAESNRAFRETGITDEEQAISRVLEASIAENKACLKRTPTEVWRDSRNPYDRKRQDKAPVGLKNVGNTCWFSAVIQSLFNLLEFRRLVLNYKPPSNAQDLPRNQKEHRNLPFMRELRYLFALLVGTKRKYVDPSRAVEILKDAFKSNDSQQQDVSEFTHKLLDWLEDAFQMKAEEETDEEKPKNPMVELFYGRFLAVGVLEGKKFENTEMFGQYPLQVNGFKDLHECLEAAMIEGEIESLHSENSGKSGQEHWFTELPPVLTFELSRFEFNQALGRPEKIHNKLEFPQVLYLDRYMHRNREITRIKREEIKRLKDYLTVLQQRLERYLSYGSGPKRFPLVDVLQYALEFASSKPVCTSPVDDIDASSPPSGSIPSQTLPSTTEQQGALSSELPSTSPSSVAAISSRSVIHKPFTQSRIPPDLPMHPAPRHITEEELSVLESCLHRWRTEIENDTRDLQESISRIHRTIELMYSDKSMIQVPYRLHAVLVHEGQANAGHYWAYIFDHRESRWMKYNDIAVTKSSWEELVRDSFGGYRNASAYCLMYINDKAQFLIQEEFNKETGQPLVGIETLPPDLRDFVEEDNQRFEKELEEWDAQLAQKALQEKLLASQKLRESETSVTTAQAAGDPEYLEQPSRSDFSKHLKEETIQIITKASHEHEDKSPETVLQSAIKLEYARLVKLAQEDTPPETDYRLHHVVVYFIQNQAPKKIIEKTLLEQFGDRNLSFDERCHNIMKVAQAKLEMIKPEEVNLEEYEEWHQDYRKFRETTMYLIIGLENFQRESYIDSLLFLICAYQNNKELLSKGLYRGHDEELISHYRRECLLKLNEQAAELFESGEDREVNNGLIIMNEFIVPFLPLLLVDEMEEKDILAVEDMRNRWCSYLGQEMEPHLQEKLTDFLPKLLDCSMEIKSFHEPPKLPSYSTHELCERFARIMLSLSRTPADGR
# Procedure, shortened: as §1
# USP28 = biological target: T3, USP28 (UniProt Q96RU2)
# T3 sequence (whole entry): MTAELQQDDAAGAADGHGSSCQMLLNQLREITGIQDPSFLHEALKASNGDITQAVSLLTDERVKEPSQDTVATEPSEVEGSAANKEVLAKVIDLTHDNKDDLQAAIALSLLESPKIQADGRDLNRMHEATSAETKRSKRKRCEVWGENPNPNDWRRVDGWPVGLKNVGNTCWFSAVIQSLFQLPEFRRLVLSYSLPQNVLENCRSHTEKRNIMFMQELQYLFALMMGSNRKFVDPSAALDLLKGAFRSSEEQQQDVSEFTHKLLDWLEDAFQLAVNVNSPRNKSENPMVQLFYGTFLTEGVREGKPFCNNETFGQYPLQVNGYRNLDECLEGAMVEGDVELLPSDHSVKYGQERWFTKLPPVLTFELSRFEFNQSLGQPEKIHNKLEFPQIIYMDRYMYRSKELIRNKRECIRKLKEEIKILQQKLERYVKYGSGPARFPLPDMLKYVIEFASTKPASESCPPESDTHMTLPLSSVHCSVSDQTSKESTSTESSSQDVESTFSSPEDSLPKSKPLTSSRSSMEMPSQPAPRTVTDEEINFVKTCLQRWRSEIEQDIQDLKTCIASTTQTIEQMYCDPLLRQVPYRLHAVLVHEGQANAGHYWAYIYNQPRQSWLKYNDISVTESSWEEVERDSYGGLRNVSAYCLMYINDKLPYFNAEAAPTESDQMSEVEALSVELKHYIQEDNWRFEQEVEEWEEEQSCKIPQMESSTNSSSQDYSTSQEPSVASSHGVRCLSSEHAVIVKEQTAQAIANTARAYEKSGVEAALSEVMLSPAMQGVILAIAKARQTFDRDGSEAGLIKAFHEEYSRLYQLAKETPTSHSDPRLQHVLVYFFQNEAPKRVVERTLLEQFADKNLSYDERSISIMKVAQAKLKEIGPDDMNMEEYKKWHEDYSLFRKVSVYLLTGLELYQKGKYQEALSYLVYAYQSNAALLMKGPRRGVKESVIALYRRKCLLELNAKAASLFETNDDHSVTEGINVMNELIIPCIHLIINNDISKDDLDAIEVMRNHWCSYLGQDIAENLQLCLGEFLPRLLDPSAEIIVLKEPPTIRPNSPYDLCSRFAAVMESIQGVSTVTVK
# Procedure, shortened: as §1
# Sequence of USP24 (Q9UPU5 whole entry): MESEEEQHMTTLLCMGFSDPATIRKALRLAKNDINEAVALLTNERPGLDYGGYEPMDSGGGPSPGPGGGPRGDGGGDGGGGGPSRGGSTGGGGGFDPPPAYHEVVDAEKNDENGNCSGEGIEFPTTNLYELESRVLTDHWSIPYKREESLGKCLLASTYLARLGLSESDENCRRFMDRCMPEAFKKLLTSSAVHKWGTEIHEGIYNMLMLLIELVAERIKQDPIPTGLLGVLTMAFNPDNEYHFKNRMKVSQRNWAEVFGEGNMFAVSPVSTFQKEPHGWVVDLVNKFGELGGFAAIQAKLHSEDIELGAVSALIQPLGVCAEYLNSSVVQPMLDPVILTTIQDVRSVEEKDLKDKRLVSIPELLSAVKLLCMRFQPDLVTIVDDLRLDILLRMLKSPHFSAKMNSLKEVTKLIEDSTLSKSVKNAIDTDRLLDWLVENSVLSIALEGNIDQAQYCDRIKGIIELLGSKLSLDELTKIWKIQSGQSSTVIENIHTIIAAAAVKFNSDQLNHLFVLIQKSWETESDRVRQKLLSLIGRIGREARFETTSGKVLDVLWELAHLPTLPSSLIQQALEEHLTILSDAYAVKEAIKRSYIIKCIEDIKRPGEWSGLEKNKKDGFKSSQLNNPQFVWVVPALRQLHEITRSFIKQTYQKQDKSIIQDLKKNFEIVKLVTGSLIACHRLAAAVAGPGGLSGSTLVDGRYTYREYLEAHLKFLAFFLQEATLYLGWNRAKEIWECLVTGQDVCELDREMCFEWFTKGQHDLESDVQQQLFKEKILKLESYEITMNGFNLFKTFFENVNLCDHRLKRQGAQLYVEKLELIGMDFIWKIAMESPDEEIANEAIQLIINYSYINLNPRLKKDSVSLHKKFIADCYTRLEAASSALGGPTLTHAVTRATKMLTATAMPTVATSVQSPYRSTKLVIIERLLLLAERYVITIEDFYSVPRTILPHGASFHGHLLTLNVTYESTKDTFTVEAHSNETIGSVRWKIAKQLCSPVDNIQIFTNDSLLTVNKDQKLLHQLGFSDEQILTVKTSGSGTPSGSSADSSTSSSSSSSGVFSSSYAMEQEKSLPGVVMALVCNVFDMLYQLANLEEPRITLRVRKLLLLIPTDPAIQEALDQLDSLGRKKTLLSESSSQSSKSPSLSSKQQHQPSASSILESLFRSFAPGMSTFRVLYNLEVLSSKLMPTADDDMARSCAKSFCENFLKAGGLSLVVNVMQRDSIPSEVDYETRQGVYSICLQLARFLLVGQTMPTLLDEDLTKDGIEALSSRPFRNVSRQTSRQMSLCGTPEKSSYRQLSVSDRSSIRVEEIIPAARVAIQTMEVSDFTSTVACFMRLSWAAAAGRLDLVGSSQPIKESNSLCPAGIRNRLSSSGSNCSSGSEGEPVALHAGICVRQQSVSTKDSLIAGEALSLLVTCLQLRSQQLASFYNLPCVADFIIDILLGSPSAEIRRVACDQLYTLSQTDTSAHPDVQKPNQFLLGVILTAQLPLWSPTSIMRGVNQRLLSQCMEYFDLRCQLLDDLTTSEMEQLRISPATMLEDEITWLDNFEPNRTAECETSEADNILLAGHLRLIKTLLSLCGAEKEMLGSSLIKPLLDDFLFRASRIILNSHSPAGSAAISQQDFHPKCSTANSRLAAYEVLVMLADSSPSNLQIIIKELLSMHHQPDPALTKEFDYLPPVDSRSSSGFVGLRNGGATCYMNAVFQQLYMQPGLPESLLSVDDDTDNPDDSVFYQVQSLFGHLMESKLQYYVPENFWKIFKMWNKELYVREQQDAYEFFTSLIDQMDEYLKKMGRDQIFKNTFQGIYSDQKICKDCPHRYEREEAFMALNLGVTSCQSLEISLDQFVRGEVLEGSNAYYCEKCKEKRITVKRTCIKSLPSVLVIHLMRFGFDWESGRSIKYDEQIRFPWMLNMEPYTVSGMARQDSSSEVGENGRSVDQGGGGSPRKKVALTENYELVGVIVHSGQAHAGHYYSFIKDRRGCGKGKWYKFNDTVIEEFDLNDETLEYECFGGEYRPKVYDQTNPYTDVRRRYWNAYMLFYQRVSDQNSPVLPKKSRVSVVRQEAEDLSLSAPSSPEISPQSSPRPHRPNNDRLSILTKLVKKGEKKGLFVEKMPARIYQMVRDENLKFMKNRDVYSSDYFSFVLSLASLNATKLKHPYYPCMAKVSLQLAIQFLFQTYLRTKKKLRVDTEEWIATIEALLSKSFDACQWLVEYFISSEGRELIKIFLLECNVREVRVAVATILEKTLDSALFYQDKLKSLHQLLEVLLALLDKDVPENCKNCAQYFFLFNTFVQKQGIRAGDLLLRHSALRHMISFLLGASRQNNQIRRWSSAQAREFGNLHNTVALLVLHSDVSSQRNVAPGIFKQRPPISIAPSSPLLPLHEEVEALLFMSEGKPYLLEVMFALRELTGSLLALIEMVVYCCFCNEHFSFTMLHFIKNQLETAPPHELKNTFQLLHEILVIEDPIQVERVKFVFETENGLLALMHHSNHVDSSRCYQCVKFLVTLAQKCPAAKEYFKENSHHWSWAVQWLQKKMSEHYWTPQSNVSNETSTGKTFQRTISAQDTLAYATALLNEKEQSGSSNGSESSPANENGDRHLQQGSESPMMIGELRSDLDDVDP
smiles,measurement,setting,value
Cl.O=C(CCl)N1CCC(n2nc3ccccc3n2)CC1,log2 ratio of Biotin-Ahx-Ub-VS probe labelling,USP19,-0.666
same,log2 ratio of Biotin-Ahx-Ub-VS probe labelling,USP24,-1.08 (active)
same,log2 ratio of Biotin-Ahx-Ub-VS probe labelling,USP25,-0.61
same,log2 ratio of Biotin-Ahx-Ub-VS probe labelling,USP28,-0.611
